Screens deposited in PubChem by several laboratories.
HIF-2a block: HIF-2a reporter inhibitors, primary screen, luminescence, 786-0 RCC cells | 786-0 RCC cells HIF-2a reporter, luciferase luminescence, overnight | inhibition, % at 18.8 µM | hit rate 0.72% among 360,000 | AID 624352, 2012;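 active = inhibition of the luminescence signal of 40% or more relative to plate controls, in a single-dose primary screen at 18.75 µM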
Beta2AR agonist: beta2AR agonists driving receptor internalization, primary screen, cell-based, FAP fluorogen, flow cytometry | hit rate 0.43% among 340,000 | response, % (concentration not given with the values) | Am2.2-beta2AR cells | AID 504454, 2011 | Beta-2 adrenergic receptor (Homo sapiens), P07550;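 active = response above a set limit, near 3 SD of response in nonfluorescent compounds, cut at about 42% in these data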
Target sequence (P07550 whole entry, looked up): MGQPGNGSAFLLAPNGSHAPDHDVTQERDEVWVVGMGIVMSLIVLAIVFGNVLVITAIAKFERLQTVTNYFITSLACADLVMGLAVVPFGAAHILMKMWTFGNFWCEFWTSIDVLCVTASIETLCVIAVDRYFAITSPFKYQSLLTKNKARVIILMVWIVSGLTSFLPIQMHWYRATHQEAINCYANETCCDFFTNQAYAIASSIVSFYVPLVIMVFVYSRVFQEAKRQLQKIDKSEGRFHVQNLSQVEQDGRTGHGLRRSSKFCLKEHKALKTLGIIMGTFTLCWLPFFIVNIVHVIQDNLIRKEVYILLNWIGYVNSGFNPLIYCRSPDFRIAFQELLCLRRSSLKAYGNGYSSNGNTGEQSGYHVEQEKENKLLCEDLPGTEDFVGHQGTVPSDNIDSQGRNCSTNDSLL
CF NFkB inh: inhibitors of PAF-induced NF-kB signaling, primary screen, cell-based, GFP fluorescence, uHTS | hit rate 0.86% among 360,000 | KKLEB NF-kB-GFP reporter, GFP fluorescence overnight | inhibition, % at 5 µM | AID 588850, 2011;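 active = at least 50% inhibition at 5 µM, scaled per plate between neutral and stimulator controls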;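 also: PAF is a Pseudomonas aeruginosa culture filtrate used as stimulus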
TRPM1 prom inh: inhibitors of MITF-dependent TRPM1 promoter reporter, primary screen, cell-based, SK-MEL-5, single point, luciferase | hit rate 0.83% among 330,000 | SK-MEL-5 TRPM1 promoter luciferase, 24 h | inhibition, % at 12.5 µM | AID 488899, 2010;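 active = mean inhibition across replicates of 60% or more, whatever share of single replicates reaches that level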
KKLEB cytotox: cytotoxicity in KKLEB CF airway cells, primary screen, cytotoxicity control for CF NF-kB inhibitor project, cell-based, uHTS, fluorescence assay plates. activity change (cytotoxicity), % at 5 µM. KKLEB CF airway cells viability, ATPlite luminescence, overnight; stronger effect = lower value; cells stimulated with P. aeruginosa culture filtrate. hit rate 0.36% among 360,000;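 active = corrected activity change at or below -50% at 5 µM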
Peg3 prom inh: Peg3 promoter-driven luciferase inhibitors, primary screen, cell-based, HeLa, luciferase luminescence | HeLa PEG-Prom luciferase reporter, overnight | inhibition, % at 20 µM | hit rate 1.7% among 360,000;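 active = inhibition of at least 50% at 20 µM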
Of the large screens only hits and unclear results are named; the others gave an inactive call. Rows were chosen to be rich in hits. Some 2.8% of all compounds tested hit in one or more screens of this group.

CCCCC(NC(=O)Cc1c(C)c2cc3c4c(oc3c(C)c2oc1=O)CCCC4)C(=O)O (stereo unspecified)	none
O=C1/C(=C\c2ccccc2)CCC/C1=C/c1ccccc1	none
CC(C)C1OC(CCc2ccccc2)Cc2[nH][nH]c(=O)c21 (stereo unspecified)	none (no result: Beta2AR agonist, CF NFkB inh, TRPM1 prom inh, KKLEB cytotox, Peg3 prom inh)
O=C(Nc1ccc(Cl)cc1)c1ccc(S(=O)(=O)N2CCOCC2)cc1	none
Cc1ccccc1C(=O)N1CCC(C(=O)N2CCN(c3ncccn3)CC2)CC1	none
OC(CNCCc1ccc(Cl)cc1)COc1ccc2ccccc2c1 (stereo unspecified)	Peg3 prom inh 67
COc1ccccc1CNC(=O)Nc1nc(C(N)CCc2ccccc2)cs1 (stereo unspecified)	Peg3 prom inh 97 (no result: Beta2AR agonist, TRPM1 prom inh)
CCCCCCN1C[C@@H](n2cc(COC(=O)c3ccccc3)nn2)[C@H](O)C[C@@H]1c1ccccc1	Peg3 prom inh 65.0 (no result: Beta2AR agonist, TRPM1 prom inh)
NC(Cc1ccc(Cl)cc1)c1csc(NC(=O)Nc2ccccc2-c2ccccc2)n1 (stereo unspecified)	Peg3 prom inh 90 (no result: Beta2AR agonist, TRPM1 prom inh)
Cc1ccc(-c2cc(C(=O)N3N=C(C(F)F)CC3(O)C(F)F)c3ccccc3n2)cc1C (stereo unspecified)	CF NFkB inh 52, KKLEB cytotox -50
CN(C)c1ccc(CNC(=O)C2Cc3c(-c4cccc(C(N)=O)c4)ccnc3O2)cc1 (stereo unspecified)	none (no result: Beta2AR agonist, TRPM1 prom inh)
Cc1cccc(C)c1NC(=O)C(c1ccccc1OC(F)(F)F)N1CCC(c2ccccc2)CC1 (stereo unspecified)	none (no result: Beta2AR agonist, CF NFkB inh, TRPM1 prom inh, KKLEB cytotox, Peg3 prom inh)
CCN(CC)C(=O)C1=C(C)N(CCCOC)C(=O)C(CC(=O)NC2CC2)C1 (stereo unspecified)	none (no result: Beta2AR agonist, TRPM1 prom inh)
COc1ccc2nc(C)cc(N/N=C/c3ccccc3)c2c1	Beta2AR agonist 47, TRPM1 prom inh 99, Peg3 prom inh 107
O=C(CCN1C(=O)NC2(CCCC2)C1=O)Nc1ccc(-c2nc3ccccc3s2)cc1	Peg3 prom inh 100.5
[O-][n+]1cc(Cl)cc(Cl)c1	none (no result: Beta2AR agonist, TRPM1 prom inh)
Cc1ccc(S(=O)(=O)Oc2ccccc2/C=N/NC(=O)c2nn(C)cc2[N+](=O)[O-])cc1	none
O=C(CC[C@H]1O[C@@H](n2ccc(=O)[nH]c2=O)[C@H](O)[C@@H]1O)N[C@H](Cc1ccccc1)C(=O)NCc1ccc2c(c1)OCO2	none (no result: Beta2AR agonist, TRPM1 prom inh)
O=C1/C(=C/c2ccncc2)CCC/C1=C\c1ccncc1	HIF-2a block 93, Beta2AR agonist 47, CF NFkB inh 86, TRPM1 prom inh 96, Peg3 prom inh 101
CCOC(=O)c1ccc(Nc2cc(C)nc(N3CCOCC3)n2)cc1	Peg3 prom inh 55
O=C(COC(=O)Cc1ccc(F)cc1)NC(=O)c1ccccc1	none
Oc1c(CN2CCCCC2)cc(Br)c2cccnc12	TRPM1 prom inh 75
CCNC(=O)N(C)c1c(CC)nc2ccc(C(=O)N3CCN(C(C)=O)CC3)cn12	none (no result: Beta2AR agonist, TRPM1 prom inh)
CCSC1=C(C#N)C2(CCCCC2)C(C#N)C(=O)N1 (stereo unspecified)	Peg3 prom inh 54
O=C(NNC(=S)NC(=O)c1sc2ccccc2c1Cl)c1ccc(Cl)cc1	CF NFkB inh 76, KKLEB cytotox -65
Cc1cc(C)c2c(=N)c3ccccc3n(CCCCCCCCn3c4ccccc4c(=N)c4c(C)cc(C)nc43)c2n1	Beta2AR agonist 63.1, Peg3 prom inh 104.6
O=C(COc1ccc2c3c(c(=O)oc2c1)CCC3)Nc1ccccn1	Beta2AR agonist 61
Nc1nc(N)c2cc(Sc3ccc4ccccc4c3)ccc2n1	Peg3 prom inh 107 (no result: TRPM1 prom inh)
C[C@]12c3[nH]c4ccc(Cl)cc4c3CCN1C(=O)[C@@H](CC(=O)NCC13CC4CC(CC(C4)C1)C3)C[C@@H]2C(=O)N1CCCCC1	Peg3 prom inh 56
COc1ccc2c(c1)C(C)=CC(C)(C)N2S(=O)(=O)c1ccc(C)cc1	none
COC(=O)c1cc(C)nc2c1C(=O)C(=O)C=C2N1CCOCC1	HIF-2a block 83, Beta2AR agonist 61, CF NFkB inh 88, TRPM1 prom inh 84, KKLEB cytotox -58, Peg3 prom inh 100
Cc1cc(C)nc(SCc2ccc(C(=O)N/N=C/c3ccncc3)cc2)n1	none
COc1cc(/C=C/CNC[C@H]2O[C@@H](n3ccc(N)nc3=O)[C@H](O)[C@@H]2O)ccc1O	none (no result: Beta2AR agonist, TRPM1 prom inh)
O=C(O)c1ccc(NC(=S)NC(=O)c2ccc3ccccc3c2)cc1	none
C#CCOc1ccc(C2C3=C(COC3=O)Nc3cc4c(cc32)OCO4)cc1OC (stereo unspecified)	none
Cn1ccnc1Sc1cc(NCCCO)c([N+](=O)[O-])c2nonc12	Beta2AR agonist 46.5, Peg3 prom inh 84.6
O=C(Oc1c(CN2CCOCC2)cc(Cl)c2cccnc12)c1ccccc1	TRPM1 prom inh 64
O=C(O)c1ccc(Cl)c(S(=O)(=O)N(Cc2ccccc2)c2ccc(Cl)cc2)c1	none
Oc1ccc(N=Nc2n[nH]c(-c3ccc(Br)cc3)n2)cc1	Peg3 prom inh 86.1
Cn1c(-c2ccccc2)cc(=NNS(C)(=O)=O)c2cc(S(=O)(=O)O)ccc21	none (no result: Beta2AR agonist, TRPM1 prom inh)
Cc1ccccc1N1CCN(S(=O)(=O)CC23CCC(CC2=O)C3(C)C)CC1 (stereo unspecified)	none
CC(C)c1nc2oc3c(NCC4CCCO4)ncnc3c2c2c1CCC2 (stereo unspecified)	none
O=C(/C(=C/O)N=Nc1ccccc1)c1ccc(Cl)cc1	CF NFkB inh 63
COc1cc(CNC(=O)Nc2nnc([C@@H]3C[C@H](O)[C@@H](CO)O3)s2)cc(OC)c1OC	none (no result: Beta2AR agonist, TRPM1 prom inh)
O=C(O)CSc1cc(NS(=O)(=O)c2ccc(Cl)cc2)c2ccccc2c1O	CF NFkB inh 81.0
N#CCSc1nc2ccccc2c2nc3ccccc3n12	TRPM1 prom inh 77
S=C(Nc1cccnc1)Nc1cccc2cnccc12	none
O=C(NC1CCCCC1)C(c1ccc(F)cc1)N(Cc1cccs1)C(=O)CN1C(=O)c2ccccc2S1(=O)=O (stereo unspecified)	CF NFkB inh 59, KKLEB cytotox -75
CCN(CC)CCNC(=O)c1ccc2c(c1NCCO)C(=O)c1ccccc1C2=O	HIF-2a block 62, CF NFkB inh 77, KKLEB cytotox -52, Peg3 prom inh 111 (no result: Beta2AR agonist, TRPM1 prom inh)
CCOC(=O)[C@]12CCC=C1N(Cc1ccc3c(c1)OCO3)C(=O)[C@H](CC(=O)NCCc1ccccc1OC)C2	none (no result: Beta2AR agonist, CF NFkB inh, TRPM1 prom inh, KKLEB cytotox, Peg3 prom inh)
CCOC(=O)c1cnc2ccc(C)cc2c1Nc1ccc(N2CCOCC2)cc1	Peg3 prom inh 79
CN(Cc1ccc(Cl)c(Cl)c1)C(c1cc2ccccc2o1)c1nnnn1C(C)(C)C (stereo unspecified)	none (no result: Beta2AR agonist, CF NFkB inh, TRPM1 prom inh, KKLEB cytotox, Peg3 prom inh)
Cc1ccc(O)c(-c2cc(C(=O)Nc3ccc(S(=O)(=O)N4CC(C)OC(C)C4)cc3)[nH]n2)c1 (stereo unspecified)	Peg3 prom inh 54.5
O=C(OCCN1CCCCC1)c1ccccc1Cl	none
